The text below walks through data of PubChem BioAssay (NCATS).

The target of experiment [1] is Androgen receptor (Homo sapiens) (UniProt P10275). Description: qHTS assay for small molecule agonists of androgen receptor signaling (AID 588515; active = well fitted curve in the direction sought with a large enough effect in the signal ratio, with a control signal flat; the % refers to the signal ratio). To be noted: AR-UAS-bla HEK293, beta-lactamase ratio, agonist 16 h; active compounds read high. The essentials: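 Stimulation of an AR-responsive β-lactamase reporter in GripTite HEK293 cells was measured after 16 h compound exposure at 37 °C, via CCF4 fluorescence after 2 h RT. EC50 from Hill fits, normalized to R1881 at 30 nM.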
Chain of Androgen receptor (Homo sapiens) (P10275 whole entry, looked up): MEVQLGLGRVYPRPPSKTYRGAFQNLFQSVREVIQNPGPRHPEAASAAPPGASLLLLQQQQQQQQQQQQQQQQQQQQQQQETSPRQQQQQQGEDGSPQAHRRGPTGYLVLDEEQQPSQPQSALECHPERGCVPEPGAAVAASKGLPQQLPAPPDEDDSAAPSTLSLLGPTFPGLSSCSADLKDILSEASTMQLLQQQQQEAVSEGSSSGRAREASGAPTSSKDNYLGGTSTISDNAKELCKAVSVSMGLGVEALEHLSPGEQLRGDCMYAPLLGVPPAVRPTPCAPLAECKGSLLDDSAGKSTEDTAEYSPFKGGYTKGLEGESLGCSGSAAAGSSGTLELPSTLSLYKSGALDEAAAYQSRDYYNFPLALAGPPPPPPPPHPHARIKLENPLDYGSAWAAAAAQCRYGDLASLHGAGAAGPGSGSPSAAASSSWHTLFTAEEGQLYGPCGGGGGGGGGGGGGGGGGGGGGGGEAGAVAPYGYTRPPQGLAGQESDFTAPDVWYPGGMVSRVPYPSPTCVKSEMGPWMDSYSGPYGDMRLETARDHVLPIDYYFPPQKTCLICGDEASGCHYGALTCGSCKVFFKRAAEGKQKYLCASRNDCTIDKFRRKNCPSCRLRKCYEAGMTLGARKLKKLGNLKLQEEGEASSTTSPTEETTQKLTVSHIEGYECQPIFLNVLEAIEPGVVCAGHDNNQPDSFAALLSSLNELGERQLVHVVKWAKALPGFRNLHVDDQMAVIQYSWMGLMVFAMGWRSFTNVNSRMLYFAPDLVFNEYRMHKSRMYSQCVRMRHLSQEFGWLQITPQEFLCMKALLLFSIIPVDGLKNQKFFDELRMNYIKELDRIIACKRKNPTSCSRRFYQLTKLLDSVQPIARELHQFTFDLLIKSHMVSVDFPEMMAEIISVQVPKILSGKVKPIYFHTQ
For orientation: qHTS replaces the single test concentration by a dilution series.

The target is the same in experiment [2]. Nature of the experiment: qHTS assay for small molecule antagonists of androgen receptor signaling (AID 588516; active = well fitted curve in the direction sought with a large enough effect in the signal ratio, with a control signal flat, not every such curve was filed as active; the % refers to the signal ratio). The following applies: AR-UAS-bla HEK293, beta-lactamase ratio, antagonist mode, 16 h; series mostly up to 76.8 µM. In a few lines:
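AR-UAS-bla-GripTite HEK 293 cells (2000/well, 5 h at 37 C) received compound titrations, then R1881 at 10 nM final; after 16 h at 37 C, CCF4 dye 2 h RT, beta-lactamase fluorescence read; IC50 from Hill fits.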

The nature of experiment [3]: qHTS assay to identify small molecules that stimulate interleukin-8 (IL-8) secretion (AID 651758; active = well fitted activation curve with a large enough effect in the signal ratio; the % refers to the signal ratio). To be noted: HTRF ratio (665/615); series mostly up to 92.2 µM. In a few lines:
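Compounds are added to THP-1 cells (2000 per well) and left 16 hrs at 37 C. A labeled anti-IL-8 antibody pair is then added, and IL-8 secretion is measured by time-resolved FRET after 1-3 hrs at room temperature.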

Experiment [4] has as its target Bile acid receptor (Homo sapiens) (UniProt Q96RI1). Nature of the experiment: qHTS assay for small molecule antagonists of farnesoid X receptor signaling (AID 588526). The following applies: HEK293T FXR-UAS-bla, beta-lactamase ratio, antagonist mode; series mostly up to 76.7 µM. In a few lines: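 Antagonist mode: titrated compounds tested against chenodeoxycholic acid stimulation (normalized to 50 uM CDCA and DMSO) in GeneBLAzer HEK293T cells for 16 h. Beta-lactamase read by CCF4 fluorescence; IC50 from Hill fits.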

Experiment [5] has the same target. Nature of the experiment: qHTS assay for small molecule agonists of farnesoid X receptor signaling (AID 588527). To be noted: HEK293T FXR-UAS-bla, beta-lactamase ratio, 16 h; active compounds read high. In a few lines:
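Quantitative HTS used FXR-UAS-bla HEK293T cells with 16 h compound incubation at 37 C. EC50 values came from concentration-response curves normalized to chenodeoxycholic acid.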

In experiment [6] the target is Cytochrome P450 3A4 (Homo sapiens) (UniProt P08684). Description: qHTS Assay for Activators of Cytochrome P450 3A4 (AID 885; active = well fitted activation curve with a large enough effect; note: nearly all actives have a fitted effect of over 65% in size). The following applies: recombinant CYP3A4, Luciferin-PPXE luminescence, 60 min; series mostly up to 57.1 µM. In a few lines:
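Using 20nM recombinant human CYP3A4 in potassium phosphate (200mM), substrate Luciferin-PPXE at 25uM, luminescent luciferin detection followed a 60-min RT NADPH reaction; data scaled to 57 uM ketoconazole.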

SMILES strings stand for the structures. “And” between values parts separate entries of the source, which are not always exact repeats. Equal entries are not always repeated. Unmarked numbers belong to inactive results. Inconclusive results are not listed. A call without a number means that no potency is given here. The source made the active and inactive calls. Unless noted, calls come from the whole dose curve.

Chain of Cytochrome P450 3A4 (Homo sapiens) (P08684 whole entry, looked up): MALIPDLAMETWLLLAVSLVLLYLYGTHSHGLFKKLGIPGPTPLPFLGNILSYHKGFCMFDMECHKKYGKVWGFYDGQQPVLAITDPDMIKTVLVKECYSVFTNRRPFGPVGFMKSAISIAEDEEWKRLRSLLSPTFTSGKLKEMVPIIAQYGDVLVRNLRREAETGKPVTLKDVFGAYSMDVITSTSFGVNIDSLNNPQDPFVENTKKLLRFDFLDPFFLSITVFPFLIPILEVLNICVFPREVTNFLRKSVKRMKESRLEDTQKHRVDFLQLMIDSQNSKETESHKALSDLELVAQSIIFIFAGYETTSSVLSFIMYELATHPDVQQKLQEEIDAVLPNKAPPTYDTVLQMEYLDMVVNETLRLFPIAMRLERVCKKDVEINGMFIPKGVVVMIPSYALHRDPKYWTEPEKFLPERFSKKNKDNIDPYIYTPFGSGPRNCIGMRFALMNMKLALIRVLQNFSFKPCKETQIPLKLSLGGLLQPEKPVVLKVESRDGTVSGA
Chain of Bile acid receptor (Homo sapiens) (Q96RI1 whole entry, looked up): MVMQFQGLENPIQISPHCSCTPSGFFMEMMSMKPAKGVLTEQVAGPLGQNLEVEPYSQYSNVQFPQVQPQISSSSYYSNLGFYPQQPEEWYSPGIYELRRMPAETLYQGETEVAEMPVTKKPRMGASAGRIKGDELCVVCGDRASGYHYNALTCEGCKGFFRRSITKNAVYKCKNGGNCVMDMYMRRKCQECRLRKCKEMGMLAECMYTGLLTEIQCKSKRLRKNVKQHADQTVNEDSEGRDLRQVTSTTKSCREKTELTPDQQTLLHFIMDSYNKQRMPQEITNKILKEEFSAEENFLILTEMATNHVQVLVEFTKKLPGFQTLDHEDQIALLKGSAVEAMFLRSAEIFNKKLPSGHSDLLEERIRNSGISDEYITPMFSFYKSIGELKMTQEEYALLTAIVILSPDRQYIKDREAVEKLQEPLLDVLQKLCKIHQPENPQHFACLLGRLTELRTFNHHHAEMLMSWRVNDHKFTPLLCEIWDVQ

In the case of `O=NN1CCCCC1`, in experiment [1], the activation was 6.11%. The result in experiment [2] was inactive. In experiment [3], the Potency entry was “inactive”.

In the case of `O=C(Cl)OCc1ccccc1`, in experiment [3], the Potency result is “inactive”.

With `CN(C)C(=O)Cl`, the Potency result in experiment [3] was “inactive”.

As for `N#CCBr`, in experiment [4], the result was inactive. The activation in experiment [5] is -0.961%.

For the molecule `O=C(O)C(Cl)(Cl)Br`, in experiment [4], the result was inactive. In experiment [5], the activation was -1.03%.

As to `OCCCCO`, in experiment [4], the outcome was inactive. The activation in experiment [5] is -2.93%.

For `O=S(=O)(O)F`, in experiment [4], the outcome was inactive. For the same molecule, in experiment [5], the activation was 0.0183%.

For `N#CC(O)c1ccccc1` (configuration not stated), the result in experiment [4] was inactive. The activation in experiment [5] is -0.559%. The Potency entry in experiment [3] is “inactive”.

As for `Cc1ccc(N)c(C)c1`, the result in experiment [4] was inactive. In addition, the activation in experiment [5] is 3.12%.

Regarding `Cc1cnc[nH]1`, the activation was -7.55% in experiment [1] and -0.548% in experiment [5]. Also, the outcome in experiment [4] was inactive.

For `Oc1cc(Cl)ccc1Cl`, the Potency entry in experiment [6] and in experiment [3] was “inactive” in each case.

In the case of `c1ccc(NNc2ccccc2)cc1`, the result in experiment [4] was inactive. Besides, in experiment [5], the activation is 1.06% and 0.0431%. For the same molecule, the Potency entry in experiment [3] was “inactive”.

As for `CC12CC1(C)C(=O)N(c1cc(Cl)cc(Cl)c1)C2=O` (configuration not stated), the activation in experiment [1] is -2.56% and 15.9%.

`Nc1cccc(Cl)c1`: in experiment [4], the outcome was inactive. Further, in experiment [5], the activation is -2.3%.

Take `CCN(CC)N=O`: the activation in experiment [5] is -2.25%.

Turning to `Cc1ccc(N)cc1N`, the result in experiment [4] was inactive. The activation in experiment [5] is 0.164% and -1.15%.

Turning to `Clc1cccc(Cl)c1`, the Potency entry in experiment [3] was “inactive”.

In the case of `Cc1ccc(N)cc1Cl`, the Potency entry in experiment [6] and in experiment [3] was “inactive” each time.

As for `CN(C)c1ccccc1`, the result in experiment [4] was inactive. In experiment [5], the activation is -2.07%.

On to `CC(C#N)CCC#N` (configuration not stated), for which the Potency result in experiment [3] is “inactive”.

Turning to `c1ccc(C2CO2)cc1` (configuration not stated), in experiment [3], the Potency result was “inactive”.

With `CCOC(=O)CC(SP(=O)(OC)OC)C(=O)OCC` (configuration not stated), the Potency entry in experiment [6] is “inactive”. In addition, the result in experiment [4] was inactive. The activation in experiment [5] is -1.01% and 1.76%.

For the molecule `CCCCOC(C)=O`, the outcome in experiment [4] was inactive. In addition, the activation in experiment [5] is 1.21%.

Regarding `Nc1ncc([N+](=O)[O-])s1`, the outcome in experiment [4] was inactive. For the same molecule, the activation in experiment [5] is -2.74%.

Take `CCC/C=N/O`: in experiment [4], the result was inactive. Besides, the activation in experiment [5] was 0.311%. In addition, the Potency entry in experiment [3] was “inactive”.

`CCOC(=O)CBr`: the result in experiment [4] was inactive. In addition, the activation in experiment [5] is 0.321%. Moreover, the Potency result in experiment [3] was “inactive”.

For `Nc1ccc(-c2ccc(N)cc2)cc1`, the Potency entry in experiment [6] was “inactive”.

As to `OCCBr`, the result in experiment [4] was inactive. Besides, the activation in experiment [5] was -2.65%.

Consider `O=[N+]([O-])c1cccc(O)c1`, for which the outcome in experiment [4] was inactive. In addition, the activation in experiment [5] is -2.84%. Moreover, in experiment [3], the Potency result is “inactive”.

As for `OC[P+](CO)(CO)CO`, the Potency entry in experiment [3] is “inactive”.

As to `CCCCCc1cc(O)cc(O)c1`, the Potency result in experiment [6] and in experiment [3] was “inactive” in each case. Also, the outcome in experiment [4] was inactive. For the same molecule, in experiment [5], the activation was 2.26%.

For `Nc1c(Cl)cc([N+](=O)[O-])cc1Cl`, the activation was -19.7% in experiment [1]; -3.3% and 0.0652% in experiment [5]. For the same molecule, in experiment [4], the result was inactive.

With `Clc1cccc2ccccc12`, the Potency entry in experiment [3] was “inactive”.

Take `CC1CC(=O)O1` (configuration not stated): the outcome in experiment [4] was inactive. For the same molecule, the activation in experiment [5] is -1.6%.

Consider `CC(C)(C)C(O)(CCc1ccc(Cl)cc1)Cn1cncn1` (configuration not stated), for which the Potency entry in experiment [6] was “inactive”.

For `CCC[N+](=O)[O-]`, the outcome in experiment [4] was inactive. In addition, the activation in experiment [5] was 2.98%.

`CCCCNC(=O)n1c(NC(=O)OC)nc2ccccc21`: the activation is -8.05% in experiment [1]; -3.82% and -0.311% in experiment [5].

`Cc1ccc(N)cc1C`: the result in experiment [4] was inactive. Besides, the activation in experiment [5] is 1.96%.

Regarding `O=[N+]([O-])c1cccc2c([N+](=O)[O-])cccc12`, the activation in experiment [1] is 1.43%. In addition, the result in experiment [2] was inactive. Further, the Potency result in experiment [3] was “inactive”.

Turning to `C/C=C/CC#N`, in experiment [4], the outcome was inactive. The activation in experiment [5] was -1.31%. For the same molecule, the Potency result in experiment [3] is “inactive”.

For the molecule `O=P(OCCCl)(OCCCl)OCCCl`, in experiment [4], the result was inactive. Also, the activation in experiment [5] was -0.898%. The Potency result in experiment [3] is “inactive”.

Take `[N-]=[N+]=[N-]`: the activation in experiment [1] was -1.14%. Besides, the outcome in experiment [2] was inactive.

Consider `COc1ccc(C=O)cc1`, for which the Potency entry in experiment [3] was “inactive”.

On to `ClP(Cl)(Cl)(Cl)Cl`, for which, in experiment [4], the outcome was inactive. For the same molecule, the activation in experiment [5] is -2.17%.

Regarding `Cc1cc(-c2cc(C)c(N)c(C)c2)cc(C)c1N`, the Potency entry in experiment [6] is “inactive”.

For `Clc1cccc(Cl)c1Cl`, the Potency result in experiment [3] was “inactive”.
